High-throughput results from PubChem.
BAZ2B inh – BAZ2B (human) inhibition | AlphaScreen BAZ2B-H3K14Ac peptide displacement | Potency, µM (titrated, usually from 114 µM), actives largely listed as inhibitors | hit rate 4.4% among 360,000 | AID 504333; further: nearly all actives have a fitted effect of over 60% in size
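In this displacement format the biotinylated H3(5-23) peptide acetylated at Lys14 serves as ligand at 50 nM, with BAZ2B at 50 nM in PBS pH 7.4 containing 0.01% Tween-20. Donor and acceptor beads are 10 ug/mL final.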
CtBP-E1A blk – CtBP/E1A binding inhibition | AlphaScreen GST-E1A/His-CtBP binding, 1536-well; active compounds read low | AID 651724 | activity change, % (concentration not given with the values) | hit rate 0.49% among 340,000; in the data active means activity change below about -65%; inconclusive means mostly about -30% to -63%
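Steps: dispense buffer (Tris pH 8.0, NaCl 300 mM, TCEP 1 mM, BSA, Tween 20); add 5X protein mix (GST-E1A, His-CtBP, 125 nM each); pin 23 nL compound; 2 h at 37 °C, dark; add 5X beads (50 ug/mL); 1 h; read.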
G9a inh – inhibitors of human histone lysine methyltransferase G9a. hit rate 8.8% among 350,000. Potency, µM (top dose mostly 102 µM), actives largely listed as inhibitors. G9a H3K9 monomethylation, AlphaScreen, 2 h. Q96KQ7; further: nearly all actives have a fitted effect of over 75% in size
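Methyltransferase reactions run at room temperature for 2 h (20 nM enzyme, 500 nM biotin-H3K9 peptide, 20 uM SAM) after a 15 min compound preincubation; product detected by AlphaScreen beads and anti-H3K9me1 antibody.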
JMJD2A Tudor – JMJD2A Tudor domain (human) inhibition; Potency, µM (highest dose often 114 µM), actives largely listed as inhibitors; hit rate 4.4% among 390,000; AID 504339; AlphaScreen JMJD2A-Tudor / H3K4me3 peptide binding; further: nearly all actives have a fitted effect of over 50% in size
Target sequence (O75164 whole entry, looked up, the tested form may be a part): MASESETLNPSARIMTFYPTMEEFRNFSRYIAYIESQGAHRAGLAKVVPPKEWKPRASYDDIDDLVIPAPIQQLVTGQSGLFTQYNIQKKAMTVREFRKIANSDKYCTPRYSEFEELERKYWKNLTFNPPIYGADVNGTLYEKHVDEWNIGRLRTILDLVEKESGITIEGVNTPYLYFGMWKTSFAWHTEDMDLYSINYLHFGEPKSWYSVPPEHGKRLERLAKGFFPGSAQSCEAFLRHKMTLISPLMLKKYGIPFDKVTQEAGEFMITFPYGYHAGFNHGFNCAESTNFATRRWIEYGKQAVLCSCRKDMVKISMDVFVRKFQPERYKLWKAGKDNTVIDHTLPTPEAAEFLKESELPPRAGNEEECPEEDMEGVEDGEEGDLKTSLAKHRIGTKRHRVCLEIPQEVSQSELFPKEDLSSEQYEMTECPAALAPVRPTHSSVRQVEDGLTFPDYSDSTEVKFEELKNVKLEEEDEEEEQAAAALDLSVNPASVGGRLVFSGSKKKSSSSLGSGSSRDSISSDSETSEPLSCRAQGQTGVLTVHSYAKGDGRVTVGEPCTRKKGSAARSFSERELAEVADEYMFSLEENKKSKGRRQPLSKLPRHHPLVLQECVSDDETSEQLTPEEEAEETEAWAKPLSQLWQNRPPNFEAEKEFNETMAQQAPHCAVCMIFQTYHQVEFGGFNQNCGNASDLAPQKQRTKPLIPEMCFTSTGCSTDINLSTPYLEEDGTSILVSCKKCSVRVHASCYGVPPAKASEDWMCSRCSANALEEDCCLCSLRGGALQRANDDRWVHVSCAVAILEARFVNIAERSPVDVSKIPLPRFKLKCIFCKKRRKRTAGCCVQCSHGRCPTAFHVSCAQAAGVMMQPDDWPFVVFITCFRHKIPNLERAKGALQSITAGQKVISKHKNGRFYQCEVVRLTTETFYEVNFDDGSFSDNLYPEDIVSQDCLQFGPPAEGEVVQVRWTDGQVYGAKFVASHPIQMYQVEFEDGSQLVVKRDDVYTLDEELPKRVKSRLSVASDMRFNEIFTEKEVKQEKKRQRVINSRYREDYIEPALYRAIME
HP1b binding inh – inhibitors of HP1-beta chromodomain binding to methylated histone tails | AlphaScreen HP1-beta / biotin-H3K9me3 peptide binding | Potency, µM (top dose mostly 114 µM), hits mostly inhibitors | P83916 | hit rate 0.56% among 390,000 | AID 540317; further: nearly all actives have a fitted effect of over 70% in size
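HP1-beta protein (50 nM final) preincubated 30 min at room temperature with biotinylated H3(1-18)K9me3 peptide (50 nM) in PBS pH 7.4, 0.01% Tween-20, then compound added for 30 min. AlphaScreen streptavidin donor/nickel chelate acceptor beads (10 ug/mL final), 30 min dark, luminescence read.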
Six1-Eya2 blk – blocks human Six1 binding to Eya2; Q15475+O00167; AlphaScreen GST-Six1/His-Eya2 binding, biochemical; active compounds read low; hit rate 0.56% among 360,000; activity change, % (test concentration not listed); AID 651725; in the data active means activity change below about -65%; inconclusive means mostly about -30% to -63%
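GST-Six1 + His-Eya2 (5X stock: 250/500 nM); Tris pH 8.0, 300 mM NaCl, 0.05% BSA, 0.02% Tween 20; GSH donor/Ni acceptor beads; 1 h 37 °C dark; AlphaScreen readout.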
Of the large screens only hits and unclear results are named; the others gave an inactive call. An excerpt weighted towards active compounds, which were near 10% of everything screened. Unless noted, the call rests on the fitted dose curve; in most records, active means well fitted inhibition curve with a large enough effect; inconclusive means small, poorly fitted or top-dose-only effect; inactive means no such curve, though single readings can be large or run the other way.

CCOc1ccc(CCNS(=O)(=O)c2cc(Br)cc3c2N(C(C)=O)CC3)cc1OCC	none (no result: CtBP-E1A blk, Six1-Eya2 blk)
Cc1cc(-c2ccco2)n(CC(=O)NCc2ccco2)n1	G9a inh 50µM
CCCCC(CCC(=O)O)(C(=O)OCC)c1csc(Nc2ccccc2)n1 (stereo not drawn)	none
CC(C)C(C(=O)O)N1C(=O)/C(=C/C=C/c2ccco2)SC1=S (stereo not drawn)	BAZ2B inh 4.47µM, G9a inh 3.55µM, JMJD2A Tudor 3.55µM, HP1b binding inh inconclusive, Six1-Eya2 blk -68.7
COc1cc(/C=C2\C(=O)ON=C2c2ccccc2)cc(Cl)c1O	BAZ2B inh 45µM, G9a inh 35µM, JMJD2A Tudor 22µM, HP1b binding inh 45µM
O=C(CSc1nc(N2CCOCC2)nc(N2CCOCC2)n1)Nc1ccccc1F	G9a inh inconclusive
COc1ccc(C2=CSC(/N=C/c3ccc(F)cc3)=NN2)cc1	G9a inh 25µM, JMJD2A Tudor inconclusive, HP1b binding inh inconclusive
Nc1c(Br)cc(Br)c2c1C(=O)c1c(cccc1S(=O)(=O)O)C2=O	CtBP-E1A blk -74, JMJD2A Tudor inconclusive, HP1b binding inh inconclusive, Six1-Eya2 blk inconclusive (no result: BAZ2B inh, G9a inh)
S=c1[nH]nc(COc2cccc(Cl)c2)n1Cc1ccccc1	none
COC(=O)c1c(NC(=O)C2c3ccccc3Oc3ccccc32)sc2c1CCC(C)C2 (stereo not drawn)	none (no result: CtBP-E1A blk, Six1-Eya2 blk)
Cc1[nH]c(=S)n(CC2CCCO2)c1C (stereo not drawn)	G9a inh inconclusive, JMJD2A Tudor 28.2µM
COc1ccc(CC(=O)NNC(=O)c2ccc(NC(C)=O)cc2)cc1	G9a inh 45µM
CCN(c1ccccc1)S(=O)(=O)c1nnc(NC(=O)c2ccccc2)s1	BAZ2B inh inconclusive (no result: CtBP-E1A blk, Six1-Eya2 blk)
Cc1cc(N2C(=O)C(O)=C(C(=O)c3ccco3)C2c2ccccc2F)no1 (stereo not drawn)	BAZ2B inh inconclusive, G9a inh 79µM
Cc1ccc(-n2ncc(C(=O)N3CCCCC3)c2C2CCN(C(=O)OC(C)(C)C)CC2)c(C)c1	none (no result: CtBP-E1A blk, Six1-Eya2 blk)
O=S(=O)(Nc1cc(F)ccc1F)c1ccc2[nH]c3c(c2c1)CCCCC3	BAZ2B inh 40µM, G9a inh inconclusive, JMJD2A Tudor inconclusive (no result: CtBP-E1A blk, Six1-Eya2 blk)
O=C1CCCN1c1ccc(C(=O)N(Cc2nnc(-c3ccccc3Cl)o2)C2CC2)cc1	G9a inh 13µM
COC(=O)c1[nH]c(C)c(/C(O)=C2\C(=O)C(=O)N(CCN(C)C)C2c2ccco2)c1C (stereo not drawn)	G9a inh inconclusive
COc1ccc(N2CCN(S(=O)(=O)c3ccc(OC)c(-c4noc(C)n4)c3)CC2)cc1	none (no result: CtBP-E1A blk, Six1-Eya2 blk)
COc1cccc(C(=O)Nc2ccccc2)c1	none
CC(=O)N1c2ccccc2C(=O)C1N1CCCCC1 (stereo not drawn)	G9a inh 50.1µM
O=C(CC1SC2=NCCN2C1=O)Nc1ccc(Br)cc1 (stereo not drawn)	none
C[C@@H]1NC(=O)N[C@@H]1CCCCCC(=O)O	JMJD2A Tudor 1µM, HP1b binding inh inconclusive (no result: BAZ2B inh, G9a inh)
[O-]C(=C(C(=S)Nc1cccc2ccccc12)[n+]1cccc(CO)c1)c1ccc(Cl)s1	none (no result: BAZ2B inh, G9a inh)
CC(C)(C)CC(C)(C)N1CNC(=S)NC1	G9a inh 45µM (no result: CtBP-E1A blk)
COc1ccc(-c2nc3ccccc3c(=O)n2Cc2ccccc2)cc1CNc1ccc(NC(C)=O)cc1	JMJD2A Tudor 50µM (no result: BAZ2B inh, CtBP-E1A blk, G9a inh, HP1b binding inh, Six1-Eya2 blk)
OCCNCCCOc1ccc(Cl)cc1Br	none
CCOC(=O)C=Nc1c(N)n(C)c(=O)n(C)c1=O	JMJD2A Tudor inconclusive
COc1ccc(NC(=O)CC(=O)Nc2ccc(OC)cc2OC)c(OC)c1	none
Cc1nc(C)c(-c2csc(NCc3ccco3)n2)s1	BAZ2B inh 50.1µM, G9a inh inconclusive, JMJD2A Tudor inconclusive
CN(C(=O)CC1C(=O)NCCN1Cc1ccc(F)c(F)c1)C1CCOCC1 (stereo not drawn)	none
